CRFR2-BP ag = agonists of CRF-BP/CRF-R2 complex, primary screen, cell-based, HEK293, calcium dye fluorescence, uHTS | calcium dye fluorescence (FLIPR); percent of saturating CRF peptide response | activation, % at 13.2 µM | 0.46% of 350,000 active | AID 588473, 2011;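 active = activation of at least 50%, plus an integration ratio under a set limit after plate pattern correction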;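 note: plate controls were neutral control wells without compound for no effect and CRF at EC100 for full effect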
CRFR2-BP antag = antagonists of CRF-BP/CRF-R2 complex, primary screen, cell-based, HEK293, calcium dye fluorescence, uHTS | CRF-induced calcium fluorescence | inhibition, % at 11.8 µM | 0.59% of 350,000 active;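 active = inhibition of the ligand-induced calcium signal above about 50% at the single tested concentration, limit read from the data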
Keap1 Nrf2 FP = Keap1-Nrf2 protein-protein interaction inhibitors, primary screen, biochemical, fluorescence polarization, single point; Kelch-like ECH-associated protein 1 (Homo sapiens), Q14145; Keap1 Kelch-Nrf2 peptide fluorescence polarization, 1536-well; inhibition, % at 9.4 µM; 0.15% of 340,000 active; AID 504523, 2011; in the data active = inhibition above about 12%;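 note: human Keap1 Kelch domain with fluorescein labeled Nrf2 9mer peptide probe; 0% = neutral control wells and 100% = peptide positive control; higher means more block of Keap1 binding to Nrf2 peptide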
cardiac RTF act = cardiac RTF calcium sensitivity activators, primary screen, biochemical, IANBD-TnC fluorescence, EC20 calcium; Troponin I, cardiac muscle (Homo sapiens) + Troponin T, cardiac muscle (Homo sapiens) + …; IANBD-labeled TnC RTF fluorescence at EC20 calcium; 0% EC20 calcium, 100% full calcium; activation, % at 7.2 µM; 0.24% of 340,000 active; AID 493008, 2010;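 active = activation above the mean over all tested compounds plus 3 SD, cut at about 30% in these data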;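 note: rise in fluorescence read as greater calcium sensitivity of cardiac thin filaments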
Cardiac RTF inh = cardiac RTF calcium sensitivity inhibitors, primary screen, biochemical, IANBD-TnC fluorescence, EC70 calcium. Troponin I, cardiac muscle (Homo sapiens) + Troponin T, cardiac muscle (Homo sapiens) + …. IANBD-labeled cardiac RTF, Ca2+ fluorescence. inhibition, % at 7.15 µM. 0.12% of 340,000 active. AID 493244, 2011;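 active = inhibition above the mean inhibition of all tested compounds plus 3 SD, cut at about 17% in these data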;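 note: assay run at fixed EC70 calcium of 1.6 mM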
C-LANA FP = inhibitors of KSHV C-LANA binding to DNA, primary screen, biochemical, fluorescence polarization, FAM-LBS DNA, MBP-C-LANA, single point. Kaposi's sarcoma herpesvirus LANA C-terminal domain (residues 932-1162) DNA binding. inhibition, % at 9 µM. 0.078% of 340,000 active. AID 504423, 2011;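 active = highest replicate inhibition at or above 60% at 9 µM, even if other replicates fall short; inactive = all replicates below 60% inhibition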;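 note: 0% = neutral control wells and 100% = 4 µM acridine orange control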
* hit, by the source's call. Rows were chosen to be rich in hits. Some 1.3% of all compounds tested hit in one or more screens of this group.

For CN(C)P(=NC(=S)c1cccn1C)(N(C)C)N(C)C the results were CRFR2-BP ag 2, CRFR2-BP antag -5, Keap1 Nrf2 FP -31, cardiac RTF act 7, Cardiac RTF inh -13 and C-LANA FP 0.
For Oc1ccc(/C=N/NP(=S)(c2ccccc2)c2ccccc2)cc1 the results were CRFR2-BP ag -1, CRFR2-BP antag 52*, Keap1 Nrf2 FP -4, cardiac RTF act -3, Cardiac RTF inh 10 and C-LANA FP 0.
Screening Cc1cccc(-n2c(O)c(/C=C/C=Nc3ccccc3)c(=O)[nH]c2=O)c1 returned CRFR2-BP ag 56*, CRFR2-BP antag -52, Keap1 Nrf2 FP -122, cardiac RTF act 77*, Cardiac RTF inh -100 and C-LANA FP -18.
`CCCCn1c(O)c(C(CC)=NCCc2ccccc2)c(=O)[nH]c1=O` gave CRFR2-BP ag 5, CRFR2-BP antag -26, Keap1 Nrf2 FP -7, cardiac RTF act -1, Cardiac RTF inh 0 and C-LANA FP 1.
For Oc1cc(Cl)c(Cl)c(Cl)c1 the results were CRFR2-BP ag 20, CRFR2-BP antag 55*, Keap1 Nrf2 FP -7, cardiac RTF act -2, Cardiac RTF inh -1 and C-LANA FP 0.
For Cc1ccc(N2C(=O)NC(=O)/C(=C\c3cccn3C(C)(C)C)C2=O)cc1 the results were CRFR2-BP ag 2, CRFR2-BP antag -17, Keap1 Nrf2 FP -7, cardiac RTF act -2, Cardiac RTF inh 3 and C-LANA FP 1.
Screening CCOP(=O)(OCC)c1cccc(O)c1 returned CRFR2-BP ag -1, CRFR2-BP antag 14, Keap1 Nrf2 FP 4, cardiac RTF act -2, Cardiac RTF inh -7 and C-LANA FP 1.
O=c1[nH]c(=O)n(-c2ccc(Cl)cc2)c(O)c1C=NCCN1CCCCC1 was read as CRFR2-BP ag 0, CRFR2-BP antag -1, Keap1 Nrf2 FP -7, cardiac RTF act 0, Cardiac RTF inh 4 and C-LANA FP -4.
Cc1ccc2c(c1)c(=O)c1c3n2CCN(CC2CO2)C3CC1 (configuration not stated) was read as CRFR2-BP ag 0, CRFR2-BP antag 14, Keap1 Nrf2 FP 1, cardiac RTF act -4, Cardiac RTF inh -5 and C-LANA FP -1.
Screening c1ccc2c(c1)[nH]c1cnccc12 returned CRFR2-BP ag -2, CRFR2-BP antag 10, Keap1 Nrf2 FP -4, cardiac RTF act -3, Cardiac RTF inh 5 and C-LANA FP 0.
CCN(CC)c1ccc(N=Cc2c(O)n(CCC3=CCCCC3)c(=O)[nH]c2=O)cc1 was read as CRFR2-BP ag 115*, CRFR2-BP antag -132, Keap1 Nrf2 FP 3, cardiac RTF act 5, Cardiac RTF inh -10 and C-LANA FP 14.
Screening C#CCN1CCN(c2ccc(F)cc2)CC1 returned CRFR2-BP ag 4, CRFR2-BP antag -6, Keap1 Nrf2 FP -1, cardiac RTF act 7, Cardiac RTF inh 7 and C-LANA FP 1.
`Cc1cc(N(CCCl)CCCl)ccc1C=Cc1ccncn1` gave CRFR2-BP ag 37, CRFR2-BP antag -49, Keap1 Nrf2 FP -4, cardiac RTF act 79*, Cardiac RTF inh -95 and C-LANA FP 0.
CN1C(=O)C(=Cc2ccc(N3CCOCC3)o2)C(=O)N(C)C1=O was read as CRFR2-BP ag 48, CRFR2-BP antag 1, Keap1 Nrf2 FP -65, cardiac RTF act 72*, Cardiac RTF inh -84 and C-LANA FP -19.

Screening results as filed in PubChem BioAssay.
